Values joined by “and” are separate entries in the source; they are usually repeats but may differ in a detail not shown here. Identical values can stand only once. Results filed as inconclusive are left out. Where a structure was tested more than once in an assay, its records may differ in their call. Active and inactive are the calls of the source. How the source made its calls, unless noted: active means hit-call score of the fitted dose curve at least 0.9, where 1 is the maximum; inactive means score below 0.9.
Tests used:
[1] = BSK_BT_PBMCCytotoxicity: PBMC Cytotoxicity Assessment in the BioMAP Diversity Plus: BT Assay (AID 2284225); conditions: primary human B cells with PBMC;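 further: PBMC viability measured by Alamar Blue dye reduction fluorescence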
Outline: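 Viability by Alamar Blue reduction (6 h, ex/em 546/580 nm) after 90 h culture of SEB/TSST-1-activated PBMC (20 ng/mL each) given compound 1 h before activation. DMSO served as baseline for curve fitting.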

[2] = read-out: Secreted IgG (sIgG), gene 3500; test: BSK_BT_sIgG: BioMAP Diversity Plus: BT Assay for Secreted IgG (sIgG) Biomarker Activity (AID 2284226); conditions: primary human B cells with PBMC
Outline: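 Cells (B cells with peripheral blood mononuclear cells) are dosed, cultured 24 h, then supernatant IgG is measured by ELISA. DMSO serves as negative control; curves are fitted for signal increase.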

[3] = BSK_BT_Bcell_Proliferation: Viability Assessment in the BioMAP Diversity Plus: BT Assay for B cell Proliferation (AID 2284227); conditions: primary human B cells with PBMC
Outline: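 SRB-based protein staining (0.1% SRB after 10% TCA fixation, 560 nm) quantifies proliferation in human B cells co-cultured with PBMC, 72 h post-dosing, with signal gain scored relative to DMSO negative control.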

[4] = read-out: Interleukin 6 (IL6), IL6 (gene 3569); test: BSK_BT_xIL6: BioMAP Diversity Plus: BT Assay for Interleukin 6 (IL6) Biomarker Activity (AID 2284228); conditions: primary human B cells with PBMC
Outline: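 Readout: secreted IL-6 via Luminex xMAP multiplex, 24 h post-dosing. System: primary human B cells co-cultured with PBMC. Signal change scored relative to DMSO vehicle, positive fitting direction.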

[5] = read-out: Interleukin 17A (IL17A), IL17A (gene 3605); test: BSK_BT_xIL17A: BioMAP Diversity Plus: BT Assay for Interleukin 17A (IL17A) Biomarker Activity (AID 2284229); conditions: primary human B cells with PBMC
Outline: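 Luminex xMAP readout of secreted IL-17A; human B cell + PBMC co-culture; 24 h post-dose; positive-direction fit vs DMSO negative control.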

[6] = read-out: Tumor necrosis factor (Homo sapiens) (UniProt P01375); test: BSK_BT_xTNFa: BioMAP Diversity Plus: BT Assay for Tumor necrosis factor alpha (TNF-alpha) Biomarker Activity (AID 2284230); conditions: primary human B cells with PBMC
Outline: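 Compounds were added to a B cell plus PBMC co-culture, and after 24 h secreted TNF-alpha was quantified with Luminex xMAP technology, with responses fitted upward from the DMSO control.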

[7] = read-out: Vascular cell adhesion molecule 1 (VCAM1), VCAM1 (gene 7412); test: BSK_MyoF_VCAM1: BioMAP Diversity Plus: MyoF Assay for Vascular cell adhesion molecule 1 (VCAM1) Biomarker Activity (AID 2284231); conditions: primary human lung fibroblasts
Outline: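 MyoF system, lung fibroblasts; 24 h post-dose; VCAM-1 by ELISA; gain-of-signal fit vs DMSO baseline.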

[8] = read-out: Collagen I, COL1A1 (gene 1277); test: BSK_MyoF_CollagenI: BioMAP Diversity Plus: MyoF Assay for Collagen I Biomarker Activity (AID 2284238); conditions: primary human lung fibroblasts
Outline: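 ELISA readout of Collagen I after 24 h chemical treatment of primary human lung fibroblast cultures; gain of signal scored relative to DMSO vehicle baseline.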

[9] = read-out: Collagen III, COL3A1 (gene 1281); test: BSK_MyoF_CollagenIII: BioMAP Diversity Plus: MyoF Assay for Collagen III Biomarker Activity (AID 2284239); conditions: primary human lung fibroblasts
Outline: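 Lung fibroblast culture; 24 h compound exposure; collagen III by ELISA; gain-of-signal fit vs DMSO baseline.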

[10] = read-out: Interleukin 17F (IL17F), IL17F (gene 112744); test: BSK_BT_xIL17F: BioMAP Diversity Plus: BT Assay for Interleukin 17F (IL17F) Biomarker Activity (AID 2284243); conditions: primary human B cells with PBMC
Outline: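 Secreted IL-17F, read on LumineX xMAP beads, was taken as the endpoint. Cultures combined human B cells and peripheral blood mononuclear cells, sampled 24 hours after dosing, with DMSO serving as negative control.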

[11] = CCTE_Mundy_HCI_hNP1_Casp3_7: CCTE's Caspase-Glo 3/7 Assay in human neuroprogenitor cells for Apoptosis, Mundy Lab (AID 2284240)
Outline: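 Neuroepithelial-lineage stem cells from WA09 embryonic cells were treated with chemicals after 40–44 h of culture. Twenty-four hours later, caspase-3/7 activation was detected luminescently after a 30 min room-temperature reagent step, with DMSO as baseline.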

[12] = CCTE_Mundy_HCI_hNP1_CellTiter: CCTE's Cell Titer-Glo 2 Assay in human neuroprogenitor cells for Viability, Mundy Lab (AID 2284241; active means hit-call score of the fitted dose curve at least 0.9, where 1 is the maximum)
Outline: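 Measures ATP content in human neural progenitors derived from WA09 embryonic cells. Read-out at 26.5 hours after dosing, with DMSO serving as the negative control and baseline.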

[13] = CCTE_Mundy_HCI_hNP1_Pro_ResponderAvgInten: CCTE's Proliferation Assay in human neuroprogenitor cells, Mundy Lab (AID 2284224; active means hit-call score of the fitted dose curve at least 0.9, where 1 is the maximum;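 further: human neural progenitor cells hNP1 derived from WA09 embryonic stem cells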)
Outline: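 Human neuroprogenitors (hNP1, WA09 lineage) receive test chemical after 40 to 44 hours of attachment. A four-hour BrdU pulse begins twenty hours later, followed by fixation and high content imaging; signal is referenced to DMSO controls.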

Measured: AC50

Chain of Tumor necrosis factor (Homo sapiens) (P01375 whole entry, looked up): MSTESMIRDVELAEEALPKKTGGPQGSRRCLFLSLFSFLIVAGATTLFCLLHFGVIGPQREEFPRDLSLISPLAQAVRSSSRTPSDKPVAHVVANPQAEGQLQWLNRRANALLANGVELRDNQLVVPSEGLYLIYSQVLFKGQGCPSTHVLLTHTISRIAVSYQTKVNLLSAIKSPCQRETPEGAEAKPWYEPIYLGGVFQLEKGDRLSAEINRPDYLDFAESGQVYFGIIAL

CCCCCCCCC(F)(F)C(F)(F)C(F)(F)C(F)(F)C(F)(F)C(F)(F)F
not listed: [11] | [12] | [13]
inactive: all other assays above

O=C(O)C=C(C(F)(F)F)C(F)(F)F
active: [2] 46 µM and 43.1 µM | [3] 30 µM | [6] 30 µM and 34.9 µM | [7] 21.8 µM and 16.2 µM | [10] 10.4 µM and 8.84 µM
inactive: [1] | [4] | [5] | [9]

O=C(O)C(F)(OC(F)(F)C(F)(OC(F)(F)C(F)(F)C(F)(F)F)C(F)(F)F)C(F)(F)F (stereo not drawn)
not listed: [8] | [11] | [12] | [13]
inactive: all other assays above

FC(F)(F)C(F)(F)C(F)(F)C(F)(F)C(F)(F)C(F)(F)C(F)(F)I
active: [7] 4.15 µM and 4.24 µM | [8] 4.56 µM and 3.16 µM | [9] 5.06 µM and 4.85 µM
not listed: [11] | [12] | [13]
inactive: all other assays above

Nc1ccc([N+](=O)[O-])cc1O
not listed: [11] | [12] | [13]
inactive: all other assays above

FC(F)(F)C(F)(F)C(F)(F)CI
not listed: [8] | [13]
inactive: all other assays above

O=C(O)C(F)(F)C(F)(F)C(F)(F)C(F)(F)C(F)(F)C(F)(F)C(F)(F)C(F)(F)C(F)(F)C(F)(F)C(F)(F)C(F)(F)C(F)(F)F
not listed: [8] | [11] | [12] | [13]
inactive: all other assays above

OCC(F)(F)C(F)(F)C(F)(F)C(F)(F)C(F)(F)C(F)(F)F
active: [1] 41 µM | [2] 43.9 µM | [3] 47.7 µM | [6] 41.2 µM | [10] 43.8 µM and 40.2 µM
inactive: [1] | [2] | [3] | [4] | [5] | [6] | [7] | [9]

CCCCNc1ccccc1
not listed: [11] | [12] | [13]
inactive: all other assays above

CO[Si](OC)(c1ccccc1)c1ccccc1
active: [7] 32.8 µM | [9] 31.6 µM
not listed: [8] | [11] | [12] | [13]
inactive: all other assays above

C#C[C@]1(O)CC[C@H]2[C@@H]3CCc4cc(OC)ccc4[C@H]3CC[C@@]21C
active: [2] 7.71 µM | [3] 29.6 µM | [6] 20 µM | [10] 20 µM
not listed: [11] | [12] | [13]
inactive: all other assays above

O=C(O)C(F)(F)C(F)(F)C(F)(F)C(F)(F)C(F)(F)C(F)(F)C(F)(F)C(F)(F)C(F)(F)C(F)(F)C(F)(F)C(F)(F)F
not listed: [8] | [11] | [12] | [13]
inactive: all other assays above

C=CC(=O)OCC(F)(F)C(F)(F)C(F)(F)C(F)(F)C(F)(F)C(F)(F)C(F)(F)F
inactive: [1] | [2] | [3] | [4] | [5] | [6] | [7] | [8] | [9]
active: [1] 14 µM | [6] 44.7 µM | [10] 6.72 µM and 18.4 µM

O=C(O)C(F)(F)C(F)(F)F
not listed: [11] | [12] | [13]
inactive: all other assays above

FC1CC(F)(F)C(F)(F)C1(F)F (stereo not drawn)
not listed: [11] | [12] | [13]
inactive: all other assays above

O=C(O)C(F)(F)C(F)(F)C(F)(F)F
not listed: [8]
inactive: all other assays above

CCCCCCCCCCCCCCCC[N+](C)(C)Cc1ccccc1
active: [1] 5.2 µM | [2] 0.274 µM | [3] 2.44 µM | [4] 9.92 µM | [5] 2.84 µM | [6] 5.5 µM | [7] 2.1 µM | [8] 987 nM | [9] 1.73 µM | [10] 2.96 µM
